# Experimental data reported in PubChem BioAssay (EPA / NIEHS).
# Inconclusive results are not listed. Active and inactive are the calls of the source. The calls were made as follows, unless noted: active = hit-call score of the fitted dose curve at least 0.9, where 1 is the maximum; inconclusive = response in the unintended direction; inactive = score below 0.9.
# Assays:
# [1] = Tanguay_ZF_120hpf_TR_legacy: (Legacy) Oregon State University Tanguay Lab 120 Hour Post-fertilization zebrafish Assay for Touch Response (AID 2283667)
# In short: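 Tropical 5D wild-type zebrafish embryos statically exposed to 120 hpf at 28°C, sealed and dark-covered, 0.64% DMSO final; touch response scored as present/absent by brightfield microscopy at 120 hpf. Trimethyltin chloride 5 uM positive control; dead embryos not scored.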
# [2] = read-out: solute carrier (SLC10A1), SLC10A1 (gene 6554); test: LTEA_HepaRG_SLC10A1: Life Technologies and Expression Analysis (LTEA) Assay for solute carrier (SLC10A1) using HepaRG (AID 2283657; active = hit-call score of the fitted dose curve at least 0.9, where 1 is the maximum; inactive = score below 0.9); details: mRNA level, 48 h; actives raise or lower the signal
# In short: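 HepaRG cells (single lot) exposed 48 h in serum-free induction medium, 8-point half-log series from 100 uM top in 0.5% DMSO, duplicate. SLC10A1 mRNA by qRT-PCR normalised to ACTB, GAPDH, POLR2A; bidirectional fit versus DMSO.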
# [3] = read-out: matrix metalloproteinase-1 (MMP1), MMP1 (gene 4312); test: LTEA_HepaRG_MMP1: Life Technologies and Expression Analysis (LTEA) Assay for matrix metalloproteinase-1 (MMP1) using HepaRG (AID 2283658; active = hit-call score of the fitted dose curve at least 0.9, where 1 is the maximum; inactive = score below 0.9); details: mRNA level, 48 h; actives raise or lower the signal
# In short: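 MMP1 transcript read by TaqMan qRT-PCR (Fluidigm array) after 48 h chemical exposure of HepaRG cells in serum-free induction medium. Eight-point half-log series, top 100 uM, 0.5% DMSO vehicle. Bidirectional curve fit against DMSO baseline.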
# [4] = read-out: Cytochrome P450 (CYP24A1_1), CYP24A1 (gene 1591); test: LTEA_HepaRG_CYP24A1_1: Life Technologies and Expression Analysis (LTEA) Assay for Cytochrome P450 (CYP24A1_1) using HepaRG (AID 2283671; active = hit-call score of the fitted dose curve at least 0.9, where 1 is the maximum; inactive = score below 0.9); details: mRNA level, 48 h; actives raise or lower the signal
# In short: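 Differentiated human HepaRG cells in serum-free induction medium, exposed 48 h in duplicate to eight half-log concentrations from 100 uM top, 0.5% DMSO. Transcript measured by TaqMan qRT-PCR, normalised to ACTB, GAPDH, POLR2A; bidirectional fitting versus DMSO.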
# [5] = CCTE_Padilla_ZF_144hpf_TERATOSCORE: (Legacy) CCTE's 144 Hour Post-fertilization zebrafish Assay Teratoscore, Padilla Lab (AID 2283679; active = hit-call score of the fitted dose curve at least 0.9, where 1 is the maximum; inactive = score below 0.9;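 as to AC50: zebrafish embryos with chorions exposed by immersion from 6-8 hpf to 5 dpf with daily renewal; teratogenicity score from eye scoring of death hatching and malformations at 144 hpf; higher score means more developmental defects relative to DMSO baseline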)
# In short: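 Larvae scored by eye at 144 hpf for death, hatching and malformations after a day in clean Hanks'. Before that, daily-renewed exposure at 80 uM (0.4% DMSO, 26C) from roughly 6-8 hpf through 5 dpf, 4 embryos per chemical.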
# [6] = STM_H9_OrnithineISnorm_perc: Stemina devTOX quickPredict H9 human embryonic stem cell (hESC)-based Assay for Ornithine (ORN) Metabolite Biomarker, Normalized (AID 2283712; active = hit-call score of the fitted dose curve at least 0.9, where 1 is the maximum; inactive = score below 0.9;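 also: ornithine released into spent medium during last day measured by mass spectrometry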)
# In short: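 Undifferentiated H9 hESCs exposed 72 h with daily media and compound renewal; final 24-h conditioned medium analysed by UPLC-HRMS. Ornithine peak area normalised to spiked C13 standard and to median 0.1% DMSO control; viability by CellTiter-Fluor.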
# [7] = STM_H9_CystineISnorm_perc: Stemina devTOX quickPredict H9 human embryonic stem cell (hESC)-based Assay for Cystine (CYSS) Metabolite Biomarker, Normalized (AID 2283713; active = hit-call score of the fitted dose curve at least 0.9, where 1 is the maximum; inactive = score below 0.9)
# In short: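 Undifferentiated H9 hESCs exposed 72 h, compound and media replaced every 24 h; final 24-h media analysed by UPLC-HRMS. Cystine normalized to C13 spike-in standard and median 0.1% DMSO control.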
# [8] = STM_H9_OrnCyssISnorm_ratio: Stemina devTOX quickPredict H9 human embryonic stem cell (hESC)-based Assay for Ornithine (ORN):Cystine (CYSS) Ratio (AID 2283714)
# In short: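 Undifferentiated H9 hESCs exposed 72 h, media and compound replaced every 24 h; final 24-h conditioned media deproteinized and analysed by UPLC-HRMS against C13 spike-ins. Value is the internal-standard-normalized ORN/CYSS ratio versus 0.1% DMSO.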
# [9] = CEETOX_H295R_MTT_cell_viability: Viability Assessment in the CeeTox HT-H295R MTT Assay (AID 2283718; active = hit-call score of the fitted dose curve at least 0.9, where 1 is the maximum; inactive = score below 0.9;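 as to AC50: curve fitted both ways so AC50 may mark viability loss or gain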)
# In short: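 Human H295R adrenal cells, prestimulated 48 h with 10 uM forskolin, were exposed 48 h to chemicals in 0.1% DMSO. Viability was measured in the same wells by MTT (0.5 mg/ml, 4 h, 37 C), absorbance 570/650 nm, as percent of controls.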
# [10] = tested on: Thyroperoxidase (TPO), gene 54314; test: CCTE_Simmons_AUR_rTPO: CCTE's Amplex UltraRed Assay for Thyroperoxidase (TPO) Inhibition, Simmons Lab (AID 2283662);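 also: potency for loss of signal meaning inhibition of peroxidase activity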
# In short: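 Rat thyroid microsomes (5 ug protein) were incubated with test compound (8 concentrations, 5 nM–87.5 uM final, 0.5% DMSO), 25 uM Amplex UltraRed and 300 uM H2O2 in 200 mM phosphate buffer for 30 min at 37C in the dark; fluorescence read at 544/590 nm.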
# [11] = CCTE_Simmons_CellTiterGLO_HEK293T: Viability Assessment in CCTE's Assays for Thyroperoxidase (TPO) Inhibition, Simmons Lab (AID 2283665)
# In short: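 HEK293T cells in DMEM with 1% FBS, dosed 24 h at 37C with 8 concentrations, 5 nM–87.5 uM final, 0.5% DMSO. ATP measured by CellTiter Glo luminescence; loss of signal vs DMSO, three biological replicates.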
# [12] = ArunA_CellTiter_hNC: Viability Assessment in the ArunA Biomedical's Oris Neural Crest (hNC) Cell Migration Assay (AID 2283752)
# In short: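 Human H9-derived neural crest cells plated on Matrigel (60,000/well) with LIF and bFGF, incubated 16 h, then exposed 72 h to chemical in test medium. Viability measured with CellTiter Aqueous One reagent; loss of signal versus DMSO.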
# [13] = ArunA_CellTiter_hNP: Viability Assessment in the ArunA Biomedical's Oris Neural Crest (hNC) Cell Migration Assay (AID 2283753)
# In short: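 H9-derived hNP1 neuroprogenitors, 60,000/well on Matrigel, cultured 16 h, then 72 h chemical exposure in test medium. Cell titer via CellTiter Aqueous One; positive-direction fit vs DMSO.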
# [14] = ArunA_Migration_hNP: ArunA Biomedical's Oris Neuroprogenitor (hNP) Cell Migration Assay (AID 2283754)
# In short: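 Human H9-derived hNP1 neuroprogenitors on Matrigel with LIF/bFGF, plated around seeding stoppers for 16 h at 37C; stoppers removed at start of 72 h chemical exposure. Calcein-AM staining, fluorescence 494/517 nm in detection zone; loss-of-signal vs DMSO; cytochalasin D control.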
# [15] = ArunA_Migration_hNC: ArunA Biomedical's Oris Neural Crest (hNC) Cell Migration Assay (AID 2283755)
# In short: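 Human H9-derived neural crest stem cells, 60,000/well on Matrigel, 16 h at 37C, then 72 h chemical exposure after seeding-stopper removal. Migration into detection zone read as calcein-AM fluorescence (ex494/em517), relative to DMSO.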
# [16] = ArunA_NOG_NucleusCount: ArunA Biomedical's Neurite Outgrowth (NOG) Assay for Nucleus Count (AID 2283756)
# In short: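 Human H9-derived differentiated neurons were exposed for 48 h right after seeding. Hoechst-stained nuclei gated by size and intensity were counted by automated high-content imaging as viable neurons. Loss of signal vs DMSO.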
# [17] = ArunA_NOG_NeuriteLength: ArunA Biomedical's Neurite Outgrowth (NOG) Assay for Neurite Length (AID 2283757)
# In short: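 Differentiated human H9-derived neurons were exposed for 48 h from seeding, then stained with Hoechst and βIII-tubulin. Automated high-content imaging gave total neurite length per valid neuron, counting processes >10 um. Loss of signal was scored versus DMSO.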
# [18] = ArunA_NOG_NeuritesPerNeuron: ArunA Biomedical's Neurite Outgrowth (NOG) Assay for Neurites Per Neuron (AID 2283758)
# In short: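 Differentiated human H9-derived neurons exposed to chemicals for 48 h from seeding, then stained with Hoechst and βIII-tubulin/DyLight 488. Automated imaging counted neurites (processes >10 um) per valid neuron; loss of signal versus DMSO scored.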
compound,measurement,setting,value
OC(CCl)CCl,outcome,[1],inactive
COc1cc2c(c(OC)c1OC)-c1ccc(OC)c(=O)cc1[C@@H](NC(C)=O)CC2,AC50,[2],0.107 µM (active)
same,outcome,[3],inactive
same,AC50,[1],13.3 µM (active)
same,AC50,[4],0.067 µM (active)
same,AC50,[5],61.5 µM (active)
same,AC50,[6],0.0159 µM (active)
same,AC50,[7],0.0121 µM (active)
same,AC50,[8],0.0127 µM (active)
same,AC50,[9],0.118 µM (active)
OCCOCCOCCO,outcome,[1],inactive
O=C(NO)C1(NS(=O)(=O)c2ccc(Oc3ccc(F)cc3)cc2)CCOCC1,AC50,[10],18.1 µM (active)
same,outcome,[11],inactive
same,outcome,[1],inactive
O=C(O)c1cccc(C[C@@H]2COc3ccc(OCc4nc5cc(F)ccc5s4)cc3[C@@H]2O)c1,outcome,[1],inactive
same,AC50,[5],0.463 µM (active)
CCCc1ccccc1,outcome,[1],inactive
same,outcome,[5],inactive
O=C(O)c1ccc2c(c1)nc(C(=O)NC1CCN(C3CC3)CC1)n2Cc1cc(-c2ccc(Cl)s2)on1,outcome,[1],inactive
Cc1cccc(O)c1C,AC50,[10],17.3 µM (active)
same,outcome,[11],inactive
OCC(CO)(CO)CO,outcome,[1],inactive
same,outcome,[5],inactive
NC(=O)N(O)[C@@H]1COc2cc(OCc3ccccc3)ccc21,AC50,[10],1.29 µM (active)
same,outcome,[11],inactive
same,outcome,[1],inactive
same,outcome,[5],inactive
CCN(CC)C(=S)SSC(=S)N(CC)CC,AC50,[1],2.17 µM (active)
same,AC50,[5],0.183 µM (active)
same,AC50,[6],0.32 µM (active)
same,AC50,[7],0.682 µM (active)
same,AC50,[8],0.325 µM (active)
same,outcome,[9],inactive
same,AC50,[12],8.19 µM (active)
same,AC50,[13],7.2 µM (active)
same,AC50,[14],0.405 µM (active)
same,AC50,[15],8.55 µM (active)
same,AC50,[16],18.4 µM (active)
same,AC50,[17],15.5 µM (active)
same,AC50,[18],14.5 µM (active)
NC(N)=O,outcome,[1],inactive
CC(C)CCCCCCOC(=O)C1CCCCC1C(=O)OCCCCCCC(C)C (centres undefined),outcome,[1],inactive
Cc1ccc(S(=O)(=O)NC(=O)NN2CCCCCC2)cc1,AC50,[10],8.68 µM (active)
same,outcome,[11],inactive
same,outcome,[1],inactive
O=C(O)c1cccc(C(=O)O)c1,outcome,[1],inactive
CCCC(CCC)C(=O)O,outcome,[2],inactive
same,outcome,[3],inactive
same,outcome,[1],inactive
same,outcome,[4],inactive
same,AC50,[5],78.7 µM (active)
same,AC50,[6],334 µM (active)
same,AC50,[7],242 µM (active)
same,AC50,[8],293 µM (active)
same,outcome,[12],inactive
same,outcome,[13],inactive
same,AC50,[16],82.6 µM (active)
same,AC50,[17],77.4 µM (active)
same,AC50,[18],91.1 µM (active)
